Compound in the test: Cc1cc(ccc1-c1ccccc1)C(=O)N1CCCN(CC1)C(=O)CCl [compound 10]
Description: probe-labelled cysteine peptide fold change vs DMSO (competition) (log2 fold change); higher = less target engagement (more negative = stronger competition). Particulars: THP-1, incubation time: 4 h.

These results are taken from the supplement of paper PMC12067093, “Discovery and optimisation of a covalent ligand for TRIM25 and its application to targeted protein ubiquitination” (Chemical Science, 2025).

About 21,000 targets were measured; listed, in parts, are those with the largest changes and a random draw of the rest.
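Also: competitive profiling in live THP-1 cells: cysteine peptides tagged with an iodoacetamide desthiobiotin (IA-DTB) probe, intensity after compound treatment relative to DMSO-treated cells.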

UniProt Q14204, sequence (Q14204 whole entry, looked up): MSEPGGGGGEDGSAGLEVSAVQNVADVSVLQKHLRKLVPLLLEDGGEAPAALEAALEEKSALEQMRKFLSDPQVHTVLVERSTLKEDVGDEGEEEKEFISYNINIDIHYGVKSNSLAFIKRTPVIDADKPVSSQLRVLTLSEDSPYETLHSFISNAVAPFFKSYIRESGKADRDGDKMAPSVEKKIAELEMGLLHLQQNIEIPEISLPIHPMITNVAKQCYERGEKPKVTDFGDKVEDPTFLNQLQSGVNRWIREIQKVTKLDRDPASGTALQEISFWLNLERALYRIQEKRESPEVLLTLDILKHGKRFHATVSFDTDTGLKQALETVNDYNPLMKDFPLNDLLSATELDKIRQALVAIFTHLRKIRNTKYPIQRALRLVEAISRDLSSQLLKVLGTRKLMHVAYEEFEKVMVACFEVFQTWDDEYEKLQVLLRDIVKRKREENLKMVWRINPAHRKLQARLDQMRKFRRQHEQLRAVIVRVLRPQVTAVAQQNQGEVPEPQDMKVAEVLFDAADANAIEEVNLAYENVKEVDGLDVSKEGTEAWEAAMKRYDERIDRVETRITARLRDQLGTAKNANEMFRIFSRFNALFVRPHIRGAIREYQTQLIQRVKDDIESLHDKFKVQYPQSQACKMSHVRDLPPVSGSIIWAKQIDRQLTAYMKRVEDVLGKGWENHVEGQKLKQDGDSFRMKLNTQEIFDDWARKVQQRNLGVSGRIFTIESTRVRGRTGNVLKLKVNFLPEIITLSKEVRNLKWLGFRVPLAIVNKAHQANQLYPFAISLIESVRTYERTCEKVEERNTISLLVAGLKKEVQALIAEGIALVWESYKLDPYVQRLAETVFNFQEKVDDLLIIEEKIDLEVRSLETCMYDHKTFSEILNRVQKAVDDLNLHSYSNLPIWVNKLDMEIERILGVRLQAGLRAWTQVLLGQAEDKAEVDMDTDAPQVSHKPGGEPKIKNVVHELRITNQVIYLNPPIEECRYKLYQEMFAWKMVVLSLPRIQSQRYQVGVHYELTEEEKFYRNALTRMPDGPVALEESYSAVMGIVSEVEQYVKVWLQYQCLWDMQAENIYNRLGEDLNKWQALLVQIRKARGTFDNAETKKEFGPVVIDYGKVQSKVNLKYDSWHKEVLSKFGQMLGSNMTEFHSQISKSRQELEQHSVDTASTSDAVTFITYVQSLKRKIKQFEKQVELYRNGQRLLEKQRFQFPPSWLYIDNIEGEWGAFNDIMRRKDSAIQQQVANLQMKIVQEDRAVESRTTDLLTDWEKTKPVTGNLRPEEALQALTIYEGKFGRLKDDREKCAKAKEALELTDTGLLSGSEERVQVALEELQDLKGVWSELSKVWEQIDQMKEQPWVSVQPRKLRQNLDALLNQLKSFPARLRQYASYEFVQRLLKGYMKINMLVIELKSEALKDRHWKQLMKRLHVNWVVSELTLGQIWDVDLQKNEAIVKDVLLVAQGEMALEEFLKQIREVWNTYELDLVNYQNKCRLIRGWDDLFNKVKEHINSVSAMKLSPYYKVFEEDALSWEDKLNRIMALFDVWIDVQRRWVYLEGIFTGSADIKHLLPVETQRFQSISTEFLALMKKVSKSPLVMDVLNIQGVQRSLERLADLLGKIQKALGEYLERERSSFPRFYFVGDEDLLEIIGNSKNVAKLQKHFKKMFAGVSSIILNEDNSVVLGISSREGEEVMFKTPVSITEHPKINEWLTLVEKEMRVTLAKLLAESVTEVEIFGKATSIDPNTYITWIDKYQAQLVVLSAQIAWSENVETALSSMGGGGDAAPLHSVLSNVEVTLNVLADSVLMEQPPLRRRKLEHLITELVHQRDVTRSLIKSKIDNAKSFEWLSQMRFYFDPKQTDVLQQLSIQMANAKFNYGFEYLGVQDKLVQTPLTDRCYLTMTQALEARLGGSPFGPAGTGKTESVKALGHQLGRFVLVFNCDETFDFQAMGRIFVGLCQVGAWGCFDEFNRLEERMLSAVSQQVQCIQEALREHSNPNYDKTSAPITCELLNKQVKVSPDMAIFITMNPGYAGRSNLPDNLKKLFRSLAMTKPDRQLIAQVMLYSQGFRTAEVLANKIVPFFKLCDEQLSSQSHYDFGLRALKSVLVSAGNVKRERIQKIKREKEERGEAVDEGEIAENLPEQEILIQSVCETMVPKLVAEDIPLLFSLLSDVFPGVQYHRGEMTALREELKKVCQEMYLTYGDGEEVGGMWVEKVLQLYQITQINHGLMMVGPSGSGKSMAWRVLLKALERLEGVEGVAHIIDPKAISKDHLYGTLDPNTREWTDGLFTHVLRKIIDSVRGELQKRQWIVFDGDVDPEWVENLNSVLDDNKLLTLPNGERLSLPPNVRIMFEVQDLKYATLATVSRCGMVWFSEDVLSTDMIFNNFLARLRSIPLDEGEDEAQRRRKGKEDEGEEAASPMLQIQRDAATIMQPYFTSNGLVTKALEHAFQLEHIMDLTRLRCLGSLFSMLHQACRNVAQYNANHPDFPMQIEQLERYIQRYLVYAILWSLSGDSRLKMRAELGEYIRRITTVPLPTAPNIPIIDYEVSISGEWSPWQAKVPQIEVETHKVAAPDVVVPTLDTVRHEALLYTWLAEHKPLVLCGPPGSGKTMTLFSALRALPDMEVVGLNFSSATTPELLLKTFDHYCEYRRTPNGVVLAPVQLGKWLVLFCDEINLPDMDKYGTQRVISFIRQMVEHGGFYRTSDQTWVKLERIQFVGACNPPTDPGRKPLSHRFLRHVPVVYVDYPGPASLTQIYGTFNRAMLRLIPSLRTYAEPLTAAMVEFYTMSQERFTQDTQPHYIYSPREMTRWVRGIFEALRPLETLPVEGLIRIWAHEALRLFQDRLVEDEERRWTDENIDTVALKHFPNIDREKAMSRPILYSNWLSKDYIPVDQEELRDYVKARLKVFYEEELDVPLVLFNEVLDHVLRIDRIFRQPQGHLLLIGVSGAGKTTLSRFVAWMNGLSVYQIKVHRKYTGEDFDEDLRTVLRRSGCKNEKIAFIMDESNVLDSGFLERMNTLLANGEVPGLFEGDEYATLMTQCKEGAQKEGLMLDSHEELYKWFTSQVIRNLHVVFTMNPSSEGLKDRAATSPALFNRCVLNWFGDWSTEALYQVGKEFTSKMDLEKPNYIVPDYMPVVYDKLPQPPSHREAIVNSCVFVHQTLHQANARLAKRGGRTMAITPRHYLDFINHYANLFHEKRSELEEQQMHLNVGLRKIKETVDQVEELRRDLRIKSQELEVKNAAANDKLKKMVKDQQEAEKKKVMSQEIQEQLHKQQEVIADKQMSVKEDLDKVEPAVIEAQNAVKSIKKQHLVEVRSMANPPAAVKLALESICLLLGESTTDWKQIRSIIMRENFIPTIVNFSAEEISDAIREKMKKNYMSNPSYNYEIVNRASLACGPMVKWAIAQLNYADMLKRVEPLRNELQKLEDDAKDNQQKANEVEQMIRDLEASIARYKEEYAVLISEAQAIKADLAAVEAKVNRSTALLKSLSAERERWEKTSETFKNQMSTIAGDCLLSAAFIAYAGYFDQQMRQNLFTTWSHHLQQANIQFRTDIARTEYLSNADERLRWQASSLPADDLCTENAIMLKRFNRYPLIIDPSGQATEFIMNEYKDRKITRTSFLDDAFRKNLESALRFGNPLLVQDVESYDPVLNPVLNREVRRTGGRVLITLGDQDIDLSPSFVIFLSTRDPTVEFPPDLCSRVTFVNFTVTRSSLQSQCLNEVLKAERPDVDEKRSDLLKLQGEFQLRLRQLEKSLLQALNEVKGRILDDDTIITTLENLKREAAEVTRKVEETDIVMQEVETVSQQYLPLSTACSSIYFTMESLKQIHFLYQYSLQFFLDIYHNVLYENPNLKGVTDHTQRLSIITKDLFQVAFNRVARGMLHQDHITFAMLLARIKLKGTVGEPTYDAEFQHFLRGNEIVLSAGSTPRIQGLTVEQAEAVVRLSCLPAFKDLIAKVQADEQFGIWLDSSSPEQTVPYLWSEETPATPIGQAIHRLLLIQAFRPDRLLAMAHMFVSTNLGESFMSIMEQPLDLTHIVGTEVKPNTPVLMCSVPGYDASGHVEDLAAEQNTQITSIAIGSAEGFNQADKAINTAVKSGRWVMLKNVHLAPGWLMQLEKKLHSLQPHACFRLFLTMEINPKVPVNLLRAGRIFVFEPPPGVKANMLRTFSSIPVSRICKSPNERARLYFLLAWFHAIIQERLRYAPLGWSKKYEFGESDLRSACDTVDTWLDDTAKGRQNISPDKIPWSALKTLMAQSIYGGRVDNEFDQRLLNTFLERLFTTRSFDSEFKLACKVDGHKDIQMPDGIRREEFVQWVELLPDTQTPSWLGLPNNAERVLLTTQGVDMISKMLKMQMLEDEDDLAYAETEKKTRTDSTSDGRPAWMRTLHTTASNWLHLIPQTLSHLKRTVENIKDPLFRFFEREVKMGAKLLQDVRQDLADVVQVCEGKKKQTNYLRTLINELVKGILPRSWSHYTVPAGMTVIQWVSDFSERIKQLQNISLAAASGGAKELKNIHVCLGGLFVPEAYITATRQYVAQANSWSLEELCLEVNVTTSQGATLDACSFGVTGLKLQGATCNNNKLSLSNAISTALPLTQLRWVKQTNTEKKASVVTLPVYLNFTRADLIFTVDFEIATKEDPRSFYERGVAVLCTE
UniProt Q15717, sequence (Q15717 whole entry, looked up): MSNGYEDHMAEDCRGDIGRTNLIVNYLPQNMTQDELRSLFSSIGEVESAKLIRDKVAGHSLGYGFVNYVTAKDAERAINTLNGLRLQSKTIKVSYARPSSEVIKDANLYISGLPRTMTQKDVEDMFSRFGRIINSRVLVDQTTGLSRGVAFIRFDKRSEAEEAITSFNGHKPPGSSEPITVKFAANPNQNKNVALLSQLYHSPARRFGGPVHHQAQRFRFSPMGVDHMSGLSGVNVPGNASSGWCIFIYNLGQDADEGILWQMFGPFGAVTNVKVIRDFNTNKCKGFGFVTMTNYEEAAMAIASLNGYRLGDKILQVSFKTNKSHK
UniProt Q9Y3B2, sequence (Q9Y3B2 whole entry, looked up): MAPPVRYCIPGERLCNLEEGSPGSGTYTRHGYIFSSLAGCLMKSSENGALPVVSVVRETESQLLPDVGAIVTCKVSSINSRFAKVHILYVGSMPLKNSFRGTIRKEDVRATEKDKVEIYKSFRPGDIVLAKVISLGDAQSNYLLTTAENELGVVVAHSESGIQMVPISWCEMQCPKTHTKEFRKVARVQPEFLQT

“FAM122A_Q96E09_193_SQSPINCIRPSVLGPLK (UniProt Q96E09)”: the “probe-labelled cysteine peptide fold change” value (10 µM) was -0.132 and the “probe-labelled cysteine peptide fold change” value (50 µM) is -0.161.

As for “DSCR3_O14972_219+221_VETCGCAEGYAR (UniProt O14972)”, the “probe-labelled cysteine peptide fold change” value (10 µM) was -0.345 and the “probe-labelled cysteine peptide fold change” value (50 µM) was -2.51.

With “EPRS_P07814_92+105_LSSCDSFTSTINELNHCLSLR (UniProt P07814)”, the “probe-labelled cysteine peptide fold change” value by setting is: (10 µM) 0.0532; (50 µM) -0.00186.

Turning to “EIF2S3_P41091_96+101_LDDPSCPRPECYR (UniProt P41091)”, the “probe-labelled cysteine peptide fold change” value runs as follows: (10 µM) -0.389; (50 µM) -0.339.

On to “EIF3CL_B5ME19_572_TCAILCHIYHHALHSR<|>EIF3C_Q99613_571_TCAILCHIYHHALHSR (UniProt Q99613+B5ME19)”, for which the “probe-labelled cysteine peptide fold change” value reads like this: (10 µM) 0.0697; (50 µM) -0.279.

“EPRS_P07814_660_NSKHEELMLGDPCLK (UniProt P07814)”: the “probe-labelled cysteine peptide fold change” value was -0.334 (10 µM) and -1.37 (50 µM).

On to “DYNC1I2_Q13409_331_TTPEYVFHCQSAVMSATFAK (UniProt Q13409)”, for which the “probe-labelled cysteine peptide fold change” value (10 µM) was found to be 0.091 and the “probe-labelled cysteine peptide fold change” value (50 µM) came out at 0.418.

On to “EEFSEC_P57772_442_LDADIHTNTCR (UniProt P57772)”, for which the “probe-labelled cysteine peptide fold change” value was -0.204 (10 µM) and -1.14 (50 µM).

For “ENG_P17813_549_TGTLSCTVALRPK (UniProt P17813)”, the “probe-labelled cysteine peptide fold change” value reads like this: (10 µM) -0.142; (50 µM) -0.0378.

Consider “FANCI_Q9NVI1_650_LEACILTQGDK (UniProt Q9NVI1)”, for which the “probe-labelled cysteine peptide fold change” value runs as follows: (10 µM) -0.0611; (50 µM) -0.113.

For “DSTN_P60981_12_ASGVQVADEVCR (UniProt P60981)”, the “probe-labelled cysteine peptide fold change” value is, setting by setting: (10 µM) 0.0942; (50 µM) 0.212.

Turning to “ERLEC1_Q96DZ1_126_IESYWTYEVCHGK (UniProt Q96DZ1)”, the “probe-labelled cysteine peptide fold change” value by setting is: (10 µM) 0.192; (50 µM) 0.0829.

With “DYNC1H1_Q14204_2712_IQFVGACNPPTDPGRKPLSHR (UniProt Q14204)”, the “probe-labelled cysteine peptide fold change” value was -0.0552 (10 µM) and 0.27 (50 µM).

As to “ETHE1_O95571_170_TDFQQGCAK (UniProt O95571)”, the “probe-labelled cysteine peptide fold change” value is, setting by setting: (10 µM) -0.118; (50 µM) -1.3.

Take “EEF1A2_Q05639_411_SGDAAIVEMVPGKPMCVESFSQYPPLGR (UniProt Q05639)”: the “probe-labelled cysteine peptide fold change” value is, setting by setting: (10 µM) -0.261; (50 µM) -0.239.

As for “EEF1A1_P68104_234_DGNASGTTLLEALDCILPPTRPTDKPLRLPLQDVYK (UniProt P68104)”, the “probe-labelled cysteine peptide fold change” value is, setting by setting: (10 µM) -0.124; (50 µM) -0.435.

With “EXOSC1_Q9Y3B2_73_ETESQLLPDVGAIVTCK (UniProt Q9Y3B2)”, the “probe-labelled cysteine peptide fold change” value is, setting by setting: (10 µM) -0.0568; (50 µM) 0.13.

As to “EHMT1_Q9H9B1_1111_LLPEFNMAEPPLIFECNHACSCWR (UniProt Q9H9B1)”, the “probe-labelled cysteine peptide fold change” value is, setting by setting: (10 µM) 0.0188; (50 µM) -0.282.

Turning to “ELAVL1_Q15717_13_SNGYEDHMAEDCR (UniProt Q15717)”, the “probe-labelled cysteine peptide fold change” value reads like this: (10 µM) 0.863; (50 µM) 1.62.

Take “EPRS_P07814_350_IDMSSNNGCMRDPTLYR (UniProt P07814)”: the “probe-labelled cysteine peptide fold change” value (10 µM) was -0.0274 and the “probe-labelled cysteine peptide fold change” value (50 µM) was -0.367.

As for “EIF2B1_Q14232_218_IGTNQMAVCAK (UniProt Q14232)”, the “probe-labelled cysteine peptide fold change” value reads like this: (10 µM) -0.148; (50 µM) -0.133.

For the target “EPS15_P42566_782_IGTPTRPCPLPPGKR (UniProt P42566)”, the “probe-labelled cysteine peptide fold change” value is, setting by setting: (10 µM) -0.367; (50 µM) -1.1.

Regarding “FAM76B_Q5HYJ3_73_PCQYCNIIAAFIGTK (UniProt Q5HYJ3)”, the “probe-labelled cysteine peptide fold change” value is -0.188 (10 µM) and 0.0361 (50 µM).

Take “EXOSC6_Q5RKV6_248_LGLEGCQR (UniProt Q5RKV6)”: the “probe-labelled cysteine peptide fold change” value was -0.00681 (10 µM) and 0.0231 (50 µM).

Regarding “FAM208A_Q9UK61_318_HVCPYAVVSFTYK (UniProt Q9UK61)”, the “probe-labelled cysteine peptide fold change” value reads like this: (10 µM) -0.201; (50 µM) -0.698.

Regarding “EFTUD2_Q15029_144+148_TCFVDCLIEQTHPEIR (UniProt Q15029)”, the “probe-labelled cysteine peptide fold change” value (10 µM) was -0.176 and the “probe-labelled cysteine peptide fold change” value (50 µM) was -0.0405.

“FAM208A_Q9UK61_149_ACLVHNELLEK (UniProt Q9UK61)”: the “probe-labelled cysteine peptide fold change” value was -0.2 (10 µM) and -1.18 (50 µM).

With “DTX3L_Q8TDB6_219_DSCISPSEPETK (UniProt Q8TDB6)”, the “probe-labelled cysteine peptide fold change” value (10 µM) was -0.446 and the “probe-labelled cysteine peptide fold change” value (50 µM) was -0.672.

For the target “FBXO22_Q8NEZ5_7_MEPVGCCGECR (UniProt Q8NEZ5)”, the “probe-labelled cysteine peptide fold change” value was -0.235 (10 µM) and 1.31 (50 µM).

Take “EEF1A1P5_Q5VTE0_363+370_GNVAGDSKNDPPMEAAGFTAQVIILNHPGQISAGYAPVLDCHMAHIACK (UniProt Q5VTE0)”: the “probe-labelled cysteine peptide fold change” value is, setting by setting: (10 µM) -0.198; (50 µM) -1.24.

Take “ERCC5_P28715_550_NETHAEVLEQQNELCPYESK (UniProt P28715)”: the “probe-labelled cysteine peptide fold change” value was -0.452 (10 µM) and -0.364 (50 µM).

“FDFT1_P37268_6_CLGHPEEFYNLVR (UniProt P37268)”: the “probe-labelled cysteine peptide fold change” value runs as follows: (10 µM) -0.238; (50 µM) -0.749.

On to “EEF1A1_P68104_31_CGGIDKR<|>EEF1A2_Q5VTE0_31_CGGIDKR (UniProt Q5VTE0+P68104)”, for which the “probe-labelled cysteine peptide fold change” value was -1.04 (10 µM) and -1.79 (50 µM).

Take “EXOSC10_Q01780_555_IAEELPKEPQGIIACCNPVPPLVR (UniProt Q01780)”: the “probe-labelled cysteine peptide fold change” value (10 µM) was -0.144 and the “probe-labelled cysteine peptide fold change” value (50 µM) is -1.17.

As to “EZH2_Q15910_324_NTETALDNKPCGPQCYQHLEGAK (UniProt Q15910)”, the “probe-labelled cysteine peptide fold change” value (10 µM) amounted to 0.251 and the “probe-labelled cysteine peptide fold change” value (50 µM) was -0.196.

For the target “FAM126A_Q9BYI3_401_ETTGESCK (UniProt Q9BYI3)”, the “probe-labelled cysteine peptide fold change” value was -0.493 (10 µM) and -1.16 (50 µM).
